In PubChem BioAssay (NCATS):
“And” between values parts separate entries of the source, which are not always exact repeats. Identical values can stand only once. Values without a mark were called inactive. Inconclusive results are not listed. The source made the active and inactive calls. The call rests on the fitted dose curve; in most records, active means well fitted curve in the direction sought with a large enough effect; inconclusive means small, poorly fitted or top-dose-only effect, or another doubt; inactive means no such curve, though single readings can be large; an effect the other way counts as inactive or inconclusive.

Legend:
[1] = molecular target: Cytochrome P450 3A4 (Homo sapiens) (UniProt P08684); assay: qHTS Assay for Inhibitors and Substrates of Cytochrome P450 3A4 (AID 884); conditions: recombinant CYP3A4, Luciferin-PPXE luminescence; series mostly up to 57.1 µM; further: nearly all actives have a fitted effect of over 50% in size
Cytochrome P450 3A4 (Homo sapiens), sequence (P08684 whole entry, looked up): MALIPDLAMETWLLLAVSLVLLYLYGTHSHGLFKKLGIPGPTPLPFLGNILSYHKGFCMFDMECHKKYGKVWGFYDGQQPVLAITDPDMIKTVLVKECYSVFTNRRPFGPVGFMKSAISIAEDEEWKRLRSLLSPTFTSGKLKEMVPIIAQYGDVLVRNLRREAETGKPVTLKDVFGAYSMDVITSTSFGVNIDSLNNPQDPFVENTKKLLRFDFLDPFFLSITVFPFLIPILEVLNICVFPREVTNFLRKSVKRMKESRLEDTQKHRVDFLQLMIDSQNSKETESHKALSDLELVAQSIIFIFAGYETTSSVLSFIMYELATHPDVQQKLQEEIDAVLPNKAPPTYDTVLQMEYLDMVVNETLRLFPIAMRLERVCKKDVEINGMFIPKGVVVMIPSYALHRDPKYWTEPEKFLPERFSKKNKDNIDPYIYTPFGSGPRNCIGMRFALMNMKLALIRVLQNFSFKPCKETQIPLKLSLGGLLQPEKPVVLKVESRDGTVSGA
How it was run: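 Luminescent readout of luciferin produced by CYP3A4 (20 nM) dealkylation of Luciferin-PPXE, 25 uM (its KM). NADPH-driven reaction ran 60 min at RT after 10 min compound preincubation; data scaled to 57 uM ketoconazole as 100% inhibition.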

[2] = molecular target: Cytochrome P450 3A4 (Homo sapiens) (UniProt P08684); assay: qHTS Assay for Activators of Cytochrome P450 3A4 (AID 885); conditions: recombinant CYP3A4, Luciferin-PPXE luminescence, 60 min; series mostly up to 57.1 µM; further: nearly all actives have a fitted effect of over 65% in size
How it was run: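 CYP3A4 activity: Luciferin-PPXE O-dealkylation, 25uM substrate, 200mM KPO4, RT throughout. Read-out is luciferase luminescence; higher values reflect activation.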
Potency means the concentration at half of the fitted maximal effect.

SMILES	Potency [1]	activity change, positive = activation [2]	Potency [2]
O=C1[C@H]2[C@H]3[C@H](O)[C@H](O)C/C(=N/OC[C@@H](O)COCc4ccco4)[C@H]3CC[C@@H]2C(=O)N1Cc1ccc2c(c1)OCO2	3.16 µM (active)	-88.1% [at 11.4 µM]	–
c1ccc(C2[C@H]3CN(CC4CCCCC4)[C@H](c4ccccc4)C34CC2(c2cccnc2)C4)cc1 (some centres not stated)	12.6 µM (active)	–	inactive
CCC1=C(OC(=O)N(CC)CC)N2C(=O)OC(=NCCc3c[nH]c4ccccc34)[C@]2(C)[C@H]2C1=CC[C@H]1C(=O)N(CC)C(=O)[C@H]12	1.26 µM (active)	–	inactive
COC(=O)[C@@H]1C[C@@H]2CC[C@@H](O)C[C@@H]2N1CC1CCCCC1	12.6 µM (active)	–	inactive
C=CC[C@@H]1C=C[C@H](O/N=C\[C@@H](C)[C@H](OCc2ccccc2)C(C)C)[C@H](CO)O1	3.98 µM (active)	-73.8% [at 11.4 µM]	–
CC(=O)OC[C@@H]1O[C@H](C/C=N\O[C@@H](C)c2cc(-c3c(C)cc(C)cc3C)no2)C=C[C@@H]1OC(C)=O	3.16 µM (active)	-77.7% [at 11.4 µM]	–
CC(C)(C)N1C(=O)[C@H]2[C@H]3[C@H](O)[C@H](O)C/C(=N/OC[C@@H](O)COCc4ccco4)[C@@H]3CC[C@@H]2C1=O	5.01 µM (active)	-87.2% [at 11.4 µM]	–
CO[C@@H]1COC(=O)C/C=C\[C@H](C)[C@@H](NS(=O)(=O)c2ccc(C)cc2)COC(=O)C/C=C\[C@@H]1C	3.98 µM (active) and 3.16 µM (active)	-70.4% [at 11.4 µM] and -70.5% [at 11.4 µM]	–
CCC1=C(OC(=O)N(CC)CC)N2C(=O)OC(=NCCOC)[C@]2(Cc2ccccc2)[C@H]2C1=CC[C@H]1C(=O)N(C)C(=O)[C@H]12	7.94 µM (active)	–	inactive
CN1C[C@@H]2C(c3ccccc3)C3(c4cccnc4)CC2(C3)[C@H]1c1ccccc1 (some centres not stated)	2.51 µM (active)	–	inactive
COc1cccc([C@@H]2Oc3ccc(OC)cc3C(=O)[C@H]2O)c1	3.98 µM (active)	-83.3% [at 11.4 µM]	–
O=C(N/N=C1/C[C@@H](O)[C@@H](O)[C@@H]2[C@@H]3C(=O)N(Cc4ccc5c(c4)OCO5)C(=O)[C@H]3CC[C@H]12)OCc1ccccc1	3.98 µM (active)	-89.7% [at 11.4 µM]	–
CCCCCCN(C(=O)CCCCCN1C(=O)NC(c2ccc(-c3ccccc3)cc2)C(C(=O)OCc2ccccc2)=C1C)C(C(=O)NCCCC)c1ccc(OCC(=O)OC)cc1 (configuration not stated)	10 µM (active)	–	inactive
C/C(CCN1CCc2nc(-c3ccccc3)c(-c3ccccc3)cc2C1)=N\O[C@@H](C)CN1CCCCc2nc(C)c(C)cc21	3.98 µM (active)	-84.8% [at 11.4 µM]	–
CCC1=C(OC(=O)N(CC)CC)N2C(=O)OC(=NCC(=O)OC)[C@]2(C)[C@H]2C1=CC[C@H]1C(=O)N(CC(=O)OC)C(=O)[C@H]12	10 µM (active)	–	inactive
FC(F)(F)c1ccc(C2[C@H]3CN(CC4CCCCC4)[C@H](c4ccccc4)C34CC2(c2cccnc2)C4)cc1 (some centres not stated)	15.8 µM (active)	–	inactive
CCC1=C2CC[C@H]3C(=O)N(c4ccccc4)C(=O)[C@H]3[C@H]2[C@@]2(Cc3ccccc3)C(=NCCc3c[nH]c4ccccc34)OC(=O)N2C1=O	1.26 µM (active)	–	inactive
CCC1=C2CC[C@H]3C(=O)N(CC)C(=O)[C@H]3[C@H]2[C@@]2(Cc3ccccc3)C(=O)N(Cc3ccccc3)C(=O)N2C1=O	3.98 µM (active)	–	inactive
CC(=O)OC1CCC2(C)C3CCC4(C)C(CC5CCCCC54C(C)=O)C3CC(=O)[C@@]2(O)C1 (some centres not stated)	10 µM (active)	–	inactive
COC(=O)c1ccc(C23CC4(C2)[C@H](CN(CC2CCCCC2)[C@@H]4c2ccccc2)C3c2ccccc2)cc1 (some centres not stated)	25.1 µM (active)	–	inactive
COC(=O)[C@@H]1C[C@@H]2CC[C@@H](O)C[C@@H]2N1Cc1ccc(OC)cc1	15.8 µM (active)	–	inactive
Cn1c(=O)c(C(=O)COC(=O)c2cc(-c3ccco3)nc3ccccc23)c(N)n(CC2CC2)c1=O	7.94 µM (active)	–	inactive
Clc1ccc(C2[C@H]3CN(Cc4cccnc4)[C@H](c4ccccc4)C34CC2(c2ccccc2)C4)cn1 (some centres not stated)	2 µM (active)	–	inactive
CCC1=C(OC(=O)N(CC)CC)N2C(=O)OC(=NCC3CC3)[C@]2(C)[C@H]2C1=CC[C@H]1C(=O)NC(=O)[C@H]12	10 µM (active)	–	inactive
CCC1=C(OC(=O)N(CC)CC)N2C(=O)OC(=NCCOC)[C@]2(C)[C@H]2C1=CC[C@H]1C(=O)N(CC)C(=O)[C@H]12	7.94 µM (active)	–	inactive
CCC1=C2CC[C@H]3C(=O)N(c4ccccc4)C(=O)[C@H]3[C@H]2[C@@]2(C)C(=NCC3CC3)OC(=O)N2C1=O	10 µM (active)	–	inactive

SMILES	Potency [1]	activity change, positive = activation [2]	Potency [2]
S=C=Nc1cccc(NC(=S)NCCCCNC(=S)Nc2cccc(N=C=S)c2)c1	3.16 µM (active)	–	inactive
[C-]#[N+]/C(C#N)=C\c1cc(C(C)(C)C)c(O)c(C(C)(C)C)c1	3.98 µM (active)	–	inactive
CC(=O)OC[C@@H]1O[C@H](CCO/N=C(\C)CCC(=O)OC[C@@H]2O[C@H](C#Cc3ccccc3)C=C[C@@H]2Oc2ccc(C)cc2)C=C[C@@H]1OC(C)=O	3.16 µM (active)	-92.8% [at 11.4 µM]	–
COC(=O)c1ccc(C(NC(=O)OCc2ccccc2)/C(C)=C/[C@@H](C)C(=O)NCc2cc(C)on2)cc1 (some centres not stated)	2 µM (active)	–	inactive
Cc1ccc(C(=O)[C@@H]2[C@H]3C4COC(O4)C(=O)[C@@H]3[C@H]3C=Cc4ccccc4N32)cc1 (some centres not stated)	25.1 µM (active)	–	inactive
CCC1=C(OC(=O)N(CC)CC)N2C(=O)OC(=NCCc3c[nH]c4ccccc34)[C@]2(Cc2ccccc2)[C@H]2C1=CC[C@H]1C(=O)N(CC(=O)OC)C(=O)[C@H]12	2.51 µM (active)	–	inactive
CCC1=C(OC(=O)N(CC)CC)N2C(=O)OC(=NCCOC)[C@]2(Cc2ccccc2)[C@H]2C1=CC[C@H]1C(=O)NC(=O)[C@H]12	6.31 µM (active)	–	inactive
CC1CC2(C)Oc3ccccc3C3OCC1(COC(=O)Nc1ccccc1)C(C)C32 (configuration not stated)	10 µM (active)	–	inactive
C[C@@H](c1ccccc1)N1C(=O)[C@H]2[C@H]3[C@H](O)[C@H](O)C/C(=N/OC[C@@H](O)COCc4ccco4)[C@H]3CC[C@@H]2C1=O	3.98 µM (active)	-66.6% [at 11.4 µM]	–
C/C(CCN1CCCc2nc(C)c(C)cc21)=N\OC[C@@H](O)COCc1ccco1	3.98 µM (active)	-77.3% [at 11.4 µM]	–
CCCNC(=O)OC[C@H]1O[C@@H](CCO/N=C2/[C@H]3O[C@@H]3[C@@H](O)[C@H]3[C@H]2CCn2c(=O)n(-c4ccccc4)c(=O)n23)C=C[C@@H]1Oc1ccc(OC)cc1	3.16 µM (active)	-85.3% [at 11.4 µM]	–
COC(=O)C/C=C\[C@@H](C)[C@@H](/C=N\OC[C@@H](O)[C@H]1O[C@H]2OC(C)(C)O[C@H]2[C@@H]1O)NS(=O)(=O)c1ccc(C)cc1	3.98 µM (active)	-61% [at 11.4 µM]	–
COC(=O)c1ccc(C(NC(=O)OCc2ccccc2)/C(=C/[C@@H](C)C(=O)NCc2ccc(-c3ccccc3)cc2)c2cccnc2)cc1 (some centres not stated)	0.794 µM (active)	–	inactive
CCC1=C2CC[C@H]3C(=O)N(CC)C(=O)[C@H]3[C@H]2[C@@]2(Cc3ccccc3)C(=NCc3ccccc3)OC(=O)N2C1=O	3.16 µM (active)	–	inactive
CCC1=C(OC(=O)N(CC)CC)N2C(=O)OC(=NCC3CC3)[C@]2(Cc2ccccc2)[C@H]2C1=CC[C@H]1C(=O)N(CC(=O)OC)C(=O)[C@H]12	2 µM (active)	–	inactive
CCC1=C2CC[C@H]3C(=O)N(CC)C(=O)[C@H]3[C@H]2[C@@]2(Cc3ccccc3)C(=NCC3CC3)OC(=O)N2C1=O	2.51 µM (active)	–	inactive
Cc1ccc2oc(=O)c3c4cc(O)c(O)cc4oc3c2c1	20 µM (active)	–	inactive
c1ccc(C2[C@H]3CN(Cc4cccnc4)[C@H](c4ccccc4)C34CC2(c2ccccc2)C4)cc1 (some centres not stated)	1.58 µM (active)	–	inactive
CCC[C@@H]1C[C@@]1(CCC)[C@@H](NP(=O)(c1ccccc1)c1ccccc1)c1ccc(C(=O)OC)cc1	3.16 µM (active)	–	inactive
Cc1ccc(S(=O)(=O)N[C@H]2COC(=O)C/C=C\[C@@H](C)[C@H](NS(=O)(=O)c3ccc(C)cc3)COC(=O)C/C=C\[C@H]2C)cc1	3.16 µM (active)	-62.5% [at 11.4 µM]	–
COC(=O)c1ccc(C23CC4(C2)[C@H](CN(CC2CCCCC2)[C@@H]4c2ccccc2)C3c2ccc(Cl)nc2)cc1 (some centres not stated)	25.1 µM (active)	–	inactive
CCC1=C2CC[C@H]3C(=O)N(CC)C(=O)[C@H]3[C@H]2[C@@]2(Cc3ccccc3)C(=O)N(CC3CC3)C(=O)N2C1=O	2.51 µM (active)	–	inactive
CCCNC(=O)OC[C@@H]1O[C@H](CCO/N=C(\C)CCN2CCCCc3nc(C)c(C)cc32)C=C[C@@H]1Oc1ccc(OC)cc1	3.16 µM (active)	-95.5% [at 11.4 µM]	–
CC1=C(C(=O)OCc2ccccc2)C(C2CCCCC2)NC(=O)N1CCCCCC(=O)O (configuration not stated)	inactive	–	15.8 µM (active)
COc1ccc(O[C@H]2C=C[C@@H](c3ccccc3)O[C@@H]2CO/N=C\[C@@H](C)[C@H](OCc2ccccc2)C(C)C)cc1	3.98 µM (active)	-73.9% [at 11.4 µM]	–
